This note sets out measurements from ChEMBL document CHEMBL1201862, “PubChem BioAssay data set” (2004).

Screen size: about 310,000 compounds; about 17,000 (5.5%) were called active. Inconclusive results (about 11%) are left out. The rule behind the calls is not given here. This excerpt belongs to a sample that is enriched for actives.

The test has as its target T1, Nuclear receptor ROR-gamma (Mus musculus) (UniProt P51450).
T1 sequence (whole entry): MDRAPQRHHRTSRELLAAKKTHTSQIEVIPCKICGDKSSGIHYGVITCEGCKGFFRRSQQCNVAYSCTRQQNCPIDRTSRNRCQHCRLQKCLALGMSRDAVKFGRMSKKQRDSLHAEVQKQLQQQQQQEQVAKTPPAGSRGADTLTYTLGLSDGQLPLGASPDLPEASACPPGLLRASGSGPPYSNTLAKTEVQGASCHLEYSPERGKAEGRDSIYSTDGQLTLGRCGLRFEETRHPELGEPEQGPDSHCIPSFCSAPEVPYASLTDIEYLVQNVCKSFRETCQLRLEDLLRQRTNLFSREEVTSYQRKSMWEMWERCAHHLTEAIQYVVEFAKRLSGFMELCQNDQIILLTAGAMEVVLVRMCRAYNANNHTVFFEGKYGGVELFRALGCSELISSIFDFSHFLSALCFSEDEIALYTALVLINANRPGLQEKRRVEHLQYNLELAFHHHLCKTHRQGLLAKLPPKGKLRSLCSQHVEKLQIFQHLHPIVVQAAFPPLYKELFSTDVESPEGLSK
The test can be described thus: qHTS for inhibitors of ROR gamma transcriptional activity. The test is classed as functional. On the technique in general: Quantitative high-throughput screening tests each substance at several concentrations.
As for `COC[C@@H]([C@H](O)[C@H](O)C(=O)NCC[C@H](C)c1nc(/C=C/C[C@@H]2O[C@]3(C[C@@H](O)[C@@H]2C)O[C@H]([C@H](C[C@H](O)[C@H](C)[C@H](O)[C@H](C)/C=C(C)/C(C)=C/C=C/C(C)=C\C#N)OC)[C@H](OP(=O)(O)O)C3(C)C)co1)N(C)C`, the Potency was 0.0014 µM (active).
Then `Cl[Te]1(Cl)OCCO1`, with 15.8 µM (active).
